In PubChem BioAssay (EPA / NIEHS) one finds outcome and AC50 data, which are given here for 40 compounds.

Calls of active or inactive are those of the source. How the source made its calls: active means hit-call score of the fitted dose curve at least 0.9, where 1 is the maximum; inactive means score below 0.9.

A short description of the experiment: ATG_DR4_LXR_CIS: Attagene CIS-FACTORIAL HepG2 Assay for human Liver X Receptor (LXR), DR4 submotif (AID 2282929). Particulars: HepG2 Attagene DR4 cis-reporter, mRNA transcription; actives raise or lower the signal. Here is the method:
ATG_CIS is a cell-based, multiplexed-readout assay that uses HepG2, a human liver cell line, with measurements taken at 24 hours after chemical dosing in a 24-well plate.ATG_DR4_LXR_CIS is one of 52 assay component(s) measured or calculated from the ATG_CIS assay. It is designed to make measurements of mRNA induction, a form of inducible reporter, as detected with fluorescence intensity signals by Reverse transcription polymerase chain reaction (RT-PCR) and Capillary electrophoresis technology.Data from the assay component ATG_DR4_LXR_CIS was analyzed into 1 assay endpoint. This assay endpoint, ATG_DR4_LXR_CIS, was analyzed with bidirectional fitting relative to DMSO as the negative control and baseline of activity. Using a type of inducible reporter, measures of mRNA for gain or loss-of-signal activity can be used to understand the reporter gene at the transcription factor-level as they relate to the gene NR1H2 and NR1H3. Furthermore, this assay endpoint can be referred to as a primary readout, because this assay has produced multiple assay endpoints where this one serves a reporter gene function. To generalize the intended target to other relatable targets, this assay endpoint is annotated to the nuclear receptor intended target family, where the subfamily is non-steroidal.
Human liver HepG2 cells are transiently transfected with multiple reporter transcription units (MRTUs) in 6-well plates using FuGene 6 reagent (Roche; 3 ml FuGene/1 mg DNA). The MRTU constructs are regulated by a cis-regulating element (promoter). […] A major difference between the CIS and TRANS system is that in CIS activities of endogenous TFs are measured, whereas the TRANS assay evaluates changes in activities of exogenous, chimeric NR-Gal4 proteins. […] At the end of 24 hour incubation, total RNA was isolated using TriZol reagent (Invitrogen). The isolated RNA is then reverse-transcribed using oligo(dT) primer and Mo-MLV reverse transcriptase (Invitrogen) with DNAse I (Ambion) treatment for 30 min. The one-tenth of the produced cDNA was amplified by PCR using Taq DNA polymerase (Invitrogen) and two reporter sequence-specific primers. The PCR products were fluorescently labeled by primer extension with 6-arboxyfluorescein (6-FAM) 5'-labeled reporter sequence-specific primer (2 min at 95 C, 20 s at 68 C and 10 min at 72 C) and these products were digested with 5U of HpaI (New England Biolabs) for 2h at 37 C. The fragments were purified using Qiaquick PCR columns (Qiagen), analyzed on an ABI 3130xL genetic analyzer (Applied Biosystems) with peak positions identified by using a set of X-rhodamine (ROX)-labeled MapMarker1000 molecular weight standards (BioVentures). The raw capillary electrophoresis data was processed using Attagraph software (Attagene).
Consider `CC(CN=Cc1ccccc1O)N=Cc1ccccc1O` (stereo not given), for which the call was inactive. On the same count and under the same terms, next, `CC/C=C\CCOC(=O)CC`: “inactive”. Same read-out and setting: next, `C[N+](C)(C)CCCCCC[N+](C)(C)C`: “inactive”; `CC(=O)c1c(C)c([N+](=O)[O-])c(C(C)(C)C)c([N+](=O)[O-])c1C`: “inactive”.

In the case of `CC(C)CCCCCCc1ccc(OCCOCCO)cc1`, the compound was classed as inactive. The same measure, in the same setting: next, `Cc1ccc(OC(=O)c2ccccc2O)cc1`: “inactive”; `COCCc1ccc(OCC(O)CNC(C)C)cc1` (stereo not given): “inactive”; `Nc1c(Cl)cc(Cl)cc1[N+](=O)[O-]`: “inactive”. Same read-out and setting: next, `C=CC(C)(O)CCC=C(C)C` (stereo not given): “inactive”; `O=C(O)c1cccnc1C(=O)O`: “inactive”. Still for that read-out and setting: next, `O=CN1CCOCC1`: “inactive”; `c1ccc2[nH]cnc2c1`: “inactive”. Broadly, the AC50 is the concentration giving half of the maximal activity seen. Consider `CC(C)(C)C1=CC(=O)C(C(C)(C)C)=CC1=O`, for which the AC50 is 50 µM (active).

Regarding `OCC(O)c1ccccc1` (stereo not given), the compound was called inactive.

With `C1CCOC1`, the outcome was inactive.

With `OCCc1ccccc1`, the outcome was inactive.

On to `CCOc1ccc(N=Nc2ccc(C=Cc3ccc(N=Nc4ccc(OCC)cc4)cc3S(=O)(=O)O)c(S(=O)(=O)O)c2)cc1`, for which the result was inactive. `O=C1OC[C@H](Cc2cccc(O)c2)[C@H]1Cc1cccc(O)c1`: the AC50 was 13.9 µM (active).

As for `C=C1CC[C@H](O)C/C1=C/C=C1\CCC[C@]2(C)[C@@H]([C@H](C)/C=C/[C@H](C)C(C)C)CC[C@@H]12`, the compound was called inactive. Same read-out and setting: to `ON=C1CCCCC1` belongs “inactive”; to `OCC#CCO`, “inactive”; to `COc1ccc(CCN2CCC(Nc3nc4ccccc4n3Cc3ccc(F)cc3)CC2)cc1`, “inactive”. For the compound `O=CCc1ccccc1`, the result was inactive. Same read-out and setting: to `CC(C)=CCCC(C)CC(=O)O` (stereo not given) belongs “inactive”; to `CCC(=O)OCCOc1ccccc1`, “inactive”. Still for that read-out and setting: to `Nc1ccccc1[N+](=O)[O-]` belongs “inactive”; to `CCCC[O][Al]([O]CCCC)[O]CCCC`, “inactive”; to `CC(C)C[C@H](NC(=O)OCC1c2ccccc2-c2ccccc21)C(=O)O`, “inactive”. For the compound `CCCCCCCCCCCCCCN(CCO)CCO`, the AC50 was 13.8 µM (active). Regarding `OCc1ccc(Cl)cc1Cl`, the compound was called inactive. For `CN1C(=O)c2ccccc2C1=O`, the outcome was inactive. On to `CCCCCc1ccco1`, for which the AC50 was 101 µM (active). In the case of `Nc1c(S(=O)(=O)O)cc(Br)c2c1C(=O)c1ccccc1C2=O`, the outcome was inactive. The same measure, in the same setting: next, `CCOC(=O)CN`: “inactive”; `Nc1ccc2c(O)cc(S(=O)(=O)O)cc2c1`: “inactive”; `O=Cc1ccccc1S(=O)(=O)O`: “inactive”. As for `CCCCCCCCCCCCCCCC(=O)OC/C=C(C)/C=C/C=C(C)/C=C/C1=C(C)CCCC1(C)C`, the result was inactive.

Turning to `O=C1c2ccccc2C(=O)c2c(O)ccc(O)c21`, the outcome was inactive.

Consider `COc1cccc(OC)c1O`, for which the result was inactive. Still for that read-out and setting: next, `C=Cc1ccc(C(C)(C)C)cc1`: “inactive”.
